# Measured values reported in the supplement of paper PMC6411743.
# ± gives the standard deviation of the averaged measurements. Of roughly 6,500 targets only a part is listed; those with the largest changes were picked by preference.
# Assays:
# Assay in all cases: NP40-soluble protein abundance relative to vehicle (solubility fold change) (ratio); higher = more soluble protein in presence of ATP
# [1] = molecular target: T1, LAGE3 (UniProt Q14657)
# T1 sequence (whole entry): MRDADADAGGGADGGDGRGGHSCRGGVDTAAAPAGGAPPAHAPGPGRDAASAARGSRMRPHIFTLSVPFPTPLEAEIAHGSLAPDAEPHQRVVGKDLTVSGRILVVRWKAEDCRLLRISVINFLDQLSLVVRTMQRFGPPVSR
# How it was run: (§1)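 Values are fold changes against the detergent-processed vehicle, based on vsn-normalised intensities. Jurkat crude lysate was treated at eight concentrations from 0.1 to 10 mM (10 min at room temperature, then 3 min at 37 °C), solubilised with 0.8% NP40 and benzonase, ultracentrifuged and analysed by TMT-labelled LC-MS/MS over three independent experiments.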
# [2] = molecular target: T2, NHLRC2 (UniProt Q8NBF2)
# T2 sequence (whole entry): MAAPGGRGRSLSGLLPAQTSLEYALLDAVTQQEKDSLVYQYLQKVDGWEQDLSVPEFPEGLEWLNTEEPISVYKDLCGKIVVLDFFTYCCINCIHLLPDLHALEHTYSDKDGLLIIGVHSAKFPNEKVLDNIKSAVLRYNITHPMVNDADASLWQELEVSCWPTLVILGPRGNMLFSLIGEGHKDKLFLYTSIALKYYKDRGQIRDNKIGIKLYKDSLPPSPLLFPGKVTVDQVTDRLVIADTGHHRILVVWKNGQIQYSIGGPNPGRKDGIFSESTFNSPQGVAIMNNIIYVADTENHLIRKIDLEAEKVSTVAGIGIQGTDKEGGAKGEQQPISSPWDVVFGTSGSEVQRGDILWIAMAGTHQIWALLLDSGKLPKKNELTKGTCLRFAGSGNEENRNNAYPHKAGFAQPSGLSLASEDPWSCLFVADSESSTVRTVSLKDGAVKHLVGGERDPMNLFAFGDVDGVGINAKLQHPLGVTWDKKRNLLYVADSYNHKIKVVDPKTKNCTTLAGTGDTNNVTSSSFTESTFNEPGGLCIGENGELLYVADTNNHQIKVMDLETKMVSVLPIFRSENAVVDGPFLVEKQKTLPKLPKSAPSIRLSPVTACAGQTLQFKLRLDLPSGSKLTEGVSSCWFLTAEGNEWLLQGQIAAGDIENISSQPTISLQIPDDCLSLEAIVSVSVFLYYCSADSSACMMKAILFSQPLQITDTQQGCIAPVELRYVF
# How it was run: as §1
# [3] = molecular target: T3, PSMD6 (UniProt Q15008)
# T3 sequence (whole entry): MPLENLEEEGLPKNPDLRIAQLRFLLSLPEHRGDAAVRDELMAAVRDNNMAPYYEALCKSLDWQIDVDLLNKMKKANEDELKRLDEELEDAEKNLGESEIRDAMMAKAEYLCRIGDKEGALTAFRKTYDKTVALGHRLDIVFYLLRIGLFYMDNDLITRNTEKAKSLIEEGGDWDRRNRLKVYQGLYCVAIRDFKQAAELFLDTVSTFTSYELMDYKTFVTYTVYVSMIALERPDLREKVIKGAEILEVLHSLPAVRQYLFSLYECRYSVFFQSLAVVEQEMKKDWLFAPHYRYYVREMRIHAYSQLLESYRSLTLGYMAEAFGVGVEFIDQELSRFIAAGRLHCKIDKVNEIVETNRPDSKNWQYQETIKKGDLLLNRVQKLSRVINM
# How it was run: as §1
# [4] = molecular target: T4, UniProt Q12805|Q12805-2|Q12805-3|Q12805-4
# T4 sequence (whole entry): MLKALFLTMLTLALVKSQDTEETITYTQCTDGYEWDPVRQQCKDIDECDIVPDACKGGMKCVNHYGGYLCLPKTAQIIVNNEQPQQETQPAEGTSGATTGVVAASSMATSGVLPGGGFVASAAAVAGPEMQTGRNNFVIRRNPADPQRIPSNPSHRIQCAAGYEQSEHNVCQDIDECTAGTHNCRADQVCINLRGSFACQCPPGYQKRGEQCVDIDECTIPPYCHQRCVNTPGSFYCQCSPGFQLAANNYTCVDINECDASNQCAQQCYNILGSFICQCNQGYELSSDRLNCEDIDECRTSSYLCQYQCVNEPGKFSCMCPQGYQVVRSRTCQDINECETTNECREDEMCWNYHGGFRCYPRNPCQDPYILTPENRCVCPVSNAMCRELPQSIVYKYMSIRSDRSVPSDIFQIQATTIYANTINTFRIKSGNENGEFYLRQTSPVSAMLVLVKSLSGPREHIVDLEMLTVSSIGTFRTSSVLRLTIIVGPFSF
# How it was run: as §1
# [5] = molecular target: T5, UniProt Q53H96|Q53H96-2
# T5 sequence (whole entry): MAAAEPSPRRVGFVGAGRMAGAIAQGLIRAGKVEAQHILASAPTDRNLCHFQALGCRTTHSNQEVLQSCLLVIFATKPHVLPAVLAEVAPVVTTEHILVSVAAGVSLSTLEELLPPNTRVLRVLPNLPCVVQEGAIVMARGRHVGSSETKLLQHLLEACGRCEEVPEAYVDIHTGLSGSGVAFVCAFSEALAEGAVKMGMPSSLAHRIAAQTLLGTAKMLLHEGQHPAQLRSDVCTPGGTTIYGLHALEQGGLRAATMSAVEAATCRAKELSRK
# How it was run: as §1
# [6] = molecular target: T6, UniProt Q8N6R0
# T6 sequence (whole entry): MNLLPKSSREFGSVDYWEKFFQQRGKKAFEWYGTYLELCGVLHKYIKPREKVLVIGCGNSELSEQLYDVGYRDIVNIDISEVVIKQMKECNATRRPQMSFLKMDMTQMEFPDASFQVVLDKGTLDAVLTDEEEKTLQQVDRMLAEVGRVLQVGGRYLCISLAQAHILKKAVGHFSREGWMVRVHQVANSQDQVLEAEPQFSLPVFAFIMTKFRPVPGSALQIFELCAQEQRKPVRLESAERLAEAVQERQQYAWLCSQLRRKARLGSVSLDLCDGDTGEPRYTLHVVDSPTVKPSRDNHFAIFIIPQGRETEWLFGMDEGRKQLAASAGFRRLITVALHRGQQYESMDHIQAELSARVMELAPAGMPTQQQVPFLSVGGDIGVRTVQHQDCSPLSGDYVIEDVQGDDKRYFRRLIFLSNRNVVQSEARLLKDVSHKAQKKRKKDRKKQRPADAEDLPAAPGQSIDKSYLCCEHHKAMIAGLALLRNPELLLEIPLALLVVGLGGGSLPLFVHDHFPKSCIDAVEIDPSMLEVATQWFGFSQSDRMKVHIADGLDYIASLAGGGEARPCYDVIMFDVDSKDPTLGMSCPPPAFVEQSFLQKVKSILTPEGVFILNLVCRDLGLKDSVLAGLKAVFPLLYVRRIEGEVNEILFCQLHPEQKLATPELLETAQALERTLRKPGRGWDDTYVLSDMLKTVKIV
# How it was run: as §1
compound,measurement,setting,value
Nc1ncnc2c1ncn2[C@@H]1O[C@H](COP(=O)(O)OP(=O)(O)OP(=O)(O)O)[C@@H](O)[C@H]1O [adenosine triphosphate],NP40-soluble protein abundance,[1]; concentration: 1mM,0.907 ± 0.071
same,NP40-soluble protein abundance,[1]; concentration: 2mM,0.909 ± 0.073
same,NP40-soluble protein abundance,[1]; concentration: 4mM,0.901 ± 0.029
same,NP40-soluble protein abundance,[1]; concentration: 6mM,0.881 ± 0.072
same,NP40-soluble protein abundance,[1]; concentration: 8mM,0.903 ± 0.034
same,NP40-soluble protein abundance,[1]; concentration: 10mM,0.882 ± 0.011
same,NP40-soluble protein abundance,[2]; concentration: 1mM,1.01 ± 0.078
same,NP40-soluble protein abundance,[2]; concentration: 2mM,0.994 ± 0.096
same,NP40-soluble protein abundance,[2]; concentration: 4mM,0.979 ± 0.091
same,NP40-soluble protein abundance,[2]; concentration: 6mM,0.976 ± 0.12
same,NP40-soluble protein abundance,[2]; concentration: 8mM,0.985 ± 0.1
same,NP40-soluble protein abundance,[2]; concentration: 10mM,0.983 ± 0.09
same,NP40-soluble protein abundance,[3]; concentration: 1mM,0.959 ± 0.015
same,NP40-soluble protein abundance,[3]; concentration: 2mM,0.9 ± 0.021
same,NP40-soluble protein abundance,[3]; concentration: 4mM,0.893 ± 0.022
same,NP40-soluble protein abundance,[3]; concentration: 6mM,0.889 ± 0.048
same,NP40-soluble protein abundance,[3]; concentration: 8mM,0.921 ± 0.032
same,NP40-soluble protein abundance,[3]; concentration: 10mM,0.886 ± 0.025
same,NP40-soluble protein abundance,[4]; concentration: 1mM,1.03 ± 0.091
same,NP40-soluble protein abundance,[4]; concentration: 2mM,1.04 ± 0.052
same,NP40-soluble protein abundance,[4]; concentration: 4mM,1.06 ± 0.075
same,NP40-soluble protein abundance,[4]; concentration: 6mM,1 ± 0.088
same,NP40-soluble protein abundance,[4]; concentration: 8mM,1.05 ± 0.023
same,NP40-soluble protein abundance,[4]; concentration: 10mM,1.04 ± 0.025
same,NP40-soluble protein abundance,[5]; concentration: 1mM,1.04 ± 0.076
same,NP40-soluble protein abundance,[5]; concentration: 2mM,1.06 ± 0.1
same,NP40-soluble protein abundance,[5]; concentration: 4mM,1.09 ± 0.08
same,NP40-soluble protein abundance,[5]; concentration: 6mM,1.01 ± 0.14
same,NP40-soluble protein abundance,[5]; concentration: 8mM,1.03 ± 0.11
same,NP40-soluble protein abundance,[5]; concentration: 10mM,1.03 ± 0.1
same,NP40-soluble protein abundance,[6]; concentration: 1mM,1.04 ± 0.096
same,NP40-soluble protein abundance,[6]; concentration: 2mM,1 ± 0.081
same,NP40-soluble protein abundance,[6]; concentration: 4mM,1.05 ± 0.072
same,NP40-soluble protein abundance,[6]; concentration: 6mM,0.979 ± 0.085
same,NP40-soluble protein abundance,[6]; concentration: 8mM,1.05 ± 0.075
same,NP40-soluble protein abundance,[6]; concentration: 10mM,1.01 ± 0.053
